Measurements reported in PubChem BioAssay (EPA / NIEHS).
Calls of active or inactive are those of the source. The calls were made as follows: active = hit-call score of the fitted dose curve at least 0.9, where 1 is the maximum; inactive = score below 0.9.

What follows are compounds tested on Urokinase-type plasminogen activator receptor (uPAR), PLAUR (gene 5329) (assay: BSK_CASM3C_uPAR: BioMAP Diversity Plus: CASM3C Assay for Urokinase-type plasminogen activator receptor (uPAR) Biomarker Activity (AID 2283054;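 also: cell-surface uPAR protein level quantified by ELISA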)). Details: primary human coronary artery smooth muscle cells; actives raise or lower the signal.

SMILES	outcome
CC(=O)S[C@H](C(=O)N[C@H]1Cc2ccccc2[C@H]2CCC[C@@H](C(=O)O)N2C1=O)C(C)C	inactive
CC(=O)OC1CC(C)OC(C)O1 (stereo not drawn)	inactive
O=C1CCCCC1	inactive
Nc1nc(Cl)nc2c1ncn2[C@H]1C[C@H](O)[C@@H](CO)O1	inactive
Cc1c(C)c2c(c(C)c1O)CCC(C)(COc1ccc(CC3SC(=O)NC3=O)cc1)O2 (stereo not drawn)	inactive
CCCCC(CC)COP(=O)(OCC(CC)CCCC)OCC(CC)CCCC (stereo not drawn)	inactive
O=C(O)c1cccnc1	inactive
O=C(O)CC(O)(CC(=O)O)C(=O)O	inactive

The compounds below were run on Vascular cell adhesion molecule 1 (VCAM1), VCAM1 (gene 7412) (assay: BSK_CASM3C_VCAM1: BioMAP Diversity Plus: CASM3C Assay for Vascular cell adhesion molecule 1 (VCAM1) Biomarker Activity (AID 2283055;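 also: VCAM-1 protein level quantified by ELISA on the cells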)). Details: primary human coronary artery smooth muscle cells; actives raise or lower the signal.

SMILES	AC50	outcome
Cc1ccc(-c2cc(C(F)(F)F)nn2-c2ccc(S(N)(=O)=O)cc2)cc1	29.9 µM (active)	–
O=C1O[C@H]([C@H](O)CO)C(O)=C1O	–	inactive
CCCCc1nc2cccnc2n1Cc1ccc(-c2ccccc2-c2nnn[nH]2)cc1	–	inactive
CCCC(=O)O	–	inactive
CCCCOC(=O)CCCCC(=O)OCCCC	–	inactive
CC(C)NCC(O)c1ccc(O)c(O)c1 (stereo not drawn)	–	inactive
Cn1cnc2c1c(=O)[nH]c(=O)n2C	–	inactive
O=C(Oc1ccccc1)c1cccc(C(=O)Oc2ccccc2)c1	–	inactive
O=C(O)c1[nH]n(-c2ccc(S(=O)(=O)O)cc2)c(=O)c1N=Nc1ccc(S(=O)(=O)O)cc1	–	inactive
CCCCC(CC)CO (stereo not drawn)	–	inactive
CCc1cc(C2=C(C(=O)O)N(c3ccccc3C(F)(F)F)S(=O)(=O)c3ccccc32)cc2c1OCO2	–	inactive
O=C(N[C@@H](c1ccccc1)[C@@H]1CCCCN1)c1cccc(C(F)(F)F)c1Cl	–	inactive
CCC(C)N(C)C(=O)c1cc2ccccc2c(-c2ccccc2Cl)n1 (stereo not drawn)	–	inactive
CCCCCCCCCCCCCCOS(=O)(=O)O	–	inactive
CCCCCCCC(=O)OC	–	inactive
CC(C)c1cccc(C(C)C)c1NC(=O)NS(=O)(=O)c1cc(C(C)(C)O)co1	–	inactive
CCN(CC)CCOc1ccc(C(=C(Cl)c2ccccc2)c2ccccc2)cc1	31.6 µM (active)	–
c1ccc2occc2c1	–	inactive
CCCCCCC(C=O)=Cc1ccccc1	–	inactive
COC(=O)CCC(=O)OC	–	inactive
COC(=O)CCCC(=O)OC	–	inactive
CN(C)C(=O)NC1(c2ccccc2)CCN(CC[C@@]2(c3ccc(F)c(F)c3)CN(C(=O)c3ccccc3)CCO2)CC1	–	inactive
CC(=O)S[C@H](C(=O)N[C@H]1Cc2ccccc2[C@H]2CCC[C@@H](C(=O)O)N2C1=O)C(C)C	–	inactive
CC(=O)OC1CC(C)OC(C)O1 (stereo not drawn)	–	inactive
O=C1CCCCC1	–	inactive
Nc1nc(Cl)nc2c1ncn2[C@H]1C[C@H](O)[C@@H](CO)O1	–	inactive
Cc1c(C)c2c(c(C)c1O)CCC(C)(COc1ccc(CC3SC(=O)NC3=O)cc1)O2 (stereo not drawn)	–	inactive
CCCCC(CC)COP(=O)(OCC(CC)CCCC)OCC(CC)CCCC (stereo not drawn)	–	inactive
O=C(O)c1cccnc1	–	inactive
O=C(O)CC(O)(CC(=O)O)C(=O)O	–	inactive
